# Assay outcomes from PubChem BioAssay.
# In the library only some 12% were active in any assay of this set; here they are far more common.
# Pf growth 48h = P. falciparum growth inhibition at 48 hours (one generation); hit rate 5.9% among 310,000; AID 504832; P. falciparum luciferase growth in erythrocytes, 48 h; Potency, µM (series often up to 28.7 µM), for inactives: at the highest dose activity change, negative = inhibition, usual class: inhibitors; further: on the % scale 0 is the no-effect control and ±100 the full control effect
#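 Here the parasites carry a stable luciferase gene and grow inside erythrocytes in Albumax-based RPMI medium with compound for one erythrocytic cycle. Activity is scored as loss of luminescent signal.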
# SARS PLpro yeast = SARS-CoV PLP inhibition in yeast | Potency, µM (top dose mostly 32.9 µM), for inactives: top-dose activity, positive = growth rescue, actives largely listed as activators | AID 485353 | hit rate 0.19% among 330,000 | S. cerevisiae expressing SARS-CoV PLpro, growth rescue; calls by dose curve; further: 0% is about no effect; nearly all actives have a fitted effect of over 55% in size
# Pf growth 96h = P. falciparum growth inhibition at 96 hours | P. falciparum luciferase reporter growth, 96 h | Potency, µM (top dose mostly 28.7 µM), without a hit: at the highest dose activity change, negative = inhibition, hits mostly inhibitors | hit rate 6.9% among 320,000; further: on the % scale 0 is the no-effect control and ±100 the full control effect
#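 Erythrocytes infected with luciferase-expressing P. falciparum were dispensed at 2% hematocrit and 0.05% parasitemia (final), then incubated with compounds 96 hours at 37 C in 5% CO2. Luminescence after detection reagent addition reported growth.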
# Sm TGR inh = S. mansoni TGR enzyme inhibition. purified TGR, DTNB reduction, TNB absorbance 405 nm. Potency, µM (doses to about 114 µM), for inactives: top-dose activity change, negative = inhibition, usual class: inhibitors. hit rate 3% among 360,000; further: on the % scale 0 is the no-effect control and ±100 the full control effect; nearly all actives have a fitted effect of over 60% in size
#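 TGR 20 nM + NADPH 100 uM (dispensed conc.), cpd preinc 15 min RT; start with NADPH (500 uM addition) then DTNB (15 mM addition). Kinetic TNB absorbance, 405 nm filter. Four-parameter Hill fit across titration.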
# Starred values were filed as active, the others as inactive; ? = inconclusive; / = not tested or not shown; [ ] = remark or other dose. Unless noted, the call rests on the fitted dose curve; in most records, active means well fitted curve in the direction sought with a large enough effect; inconclusive means small, poorly fitted or top-dose-only effect, or another doubt; inactive means no such curve, though single readings can be large; an effect the other way counts as inactive or inconclusive. Potency means the concentration at half of the fitted maximal effect.
SMILES,Pf growth 48h,SARS PLpro yeast,Pf growth 96h,Sm TGR inh
Cc1ccc(NC(=O)C[n+]2cc(-c3ccccc3)n3c2CCC3)c(C)c1,?,1%,5.2µM*,21%
CCC(=O)NC(c1ccc(OC)cc1)c1c(O)ccc2ccccc12 (centres undefined),?,21%,-17%,/
CC(Nc1ccc(N2CCOCC2)cc1)C(=O)N1c2ccccc2CC1C (centres undefined),?,-1%,?,79µM*
COc1ccc(CCN(Cc2ccccn2)C(=S)Nc2ccccc2Cl)cc1OC,?,5%,13µM*,-3%
CC(C)(C)N=C1NN=C(c2ccc(S(=O)(=O)N3CCCCC3)cc2)CS1,3.7µM*,5%,?,-5%
Cc1ccc2cc3cc(C(=O)NCc4ccco4)oc3nc2c1,2.9µM*,-1%,?,?
C=CCNC(=O)c1oc2ccc(S(=O)(=O)N(CC)CC)cc2c1C,?,3%,10µM*,8%
CCn1c(SCc2c(Cl)cccc2Cl)nnc1-c1nn(-c2ccccc2)ccc1=O,-25%,-17%,?,100µM*
O=C(Nc1ccccc1)c1oc2ccccc2c1NC(=O)C1CC1,19%,2%,31%,5%
Cc1cccc(NC(=O)CSc2ccc(-c3cccnc3)nn2)c1,?,-3%,12µM*,-1%
CCN(CC)C(=O)CSc1nc2ccccc2c(=O)n1CCC(=O)NCc1ccc(F)cc1,9.3µM*,0%,?,6%
CC(C)(C)N(Cc1ccccc1)C(=O)COC(=O)C1=NN(c2ccccc2)C(=O)CC1,43%,-1%,51%,-9%
COc1ccc(OC)c(CN2CCCCCC2)c1,163%,3%,9%,?
CCOC(=O)Cc1csc(N/N=C/c2ccccc2)n1,180%,16%,5%,-5%
O=C(O)c1cccc(Cn2c(Cl)c(/C=N/NC(=O)c3cc4ccccc4cc3O)sc2=O)c1,?,1%,?,32µM*
CCOc1ccc(NC(=O)c2nn(C)c3c2COc2ccccc2-3)cc1,/,/,/,7.9µM*
CCCOc1ccc(C(=O)NC(=S)Nc2nc3ccc(C)cc3s2)cc1,15%,7%,69%,14%
CCC(C(=O)Nc1ccccc1C(=O)OC)n1c(C)c2cnn(-c3ccccc3)c(=O)c2c1C (centres undefined),/,/,/,0%
Cc1ccccc1OCC(=O)Nc1nnc(S(=O)(=O)N(C)c2ccccc2)s1,/,/,/,2%
COc1ccccc1OCC#CCN1CCCCCC1,20%,-1%,-23%[1.15 µM],-23%
N=c1ccn(Cc2cccc(Cl)c2)cc1,2.6µM*,5%,?,-3%
CCCCN([C@H](CO)C(C)C)S(=O)(=O)c1ccccc1Br,/,11%,/,/
COc1cccc(C(C(=O)NC(C)(C)C)N(Cc2ccc(F)cc2)C(=O)CCC(=O)Nc2cc(C)on2)c1OC (centres undefined),13µM*,12%,?,4%
O=[N+]([O-])c1cc(-c2ccc([As](=O)(O)O)cc2)ccc1[As](=O)(O)O,8%,3%,?,8.9µM*
CCS(=O)(=O)N1Cc2ccccc2CC1C(=O)N(C)CC(=O)Nc1ccc(F)c(F)c1F (centres undefined),10%,-4%,5%,-3%
SMILES,Pf growth 48h,SARS PLpro yeast,Pf growth 96h,Sm TGR inh
C(=N\Nc1nc2ccccc2[nH]1)/c1ccccc1,?,-1%,-22%,-4%[57.1 µM]
CCc1nn2c(=O)cc(COC(=O)CNC(=O)COc3ccc(C)cc3)nc2s1,/,/,/,14%
CCOC(=O)CSc1nc(C2CC2)cc(-c2ccc(Cl)cc2)c1C#N,10µM*,2%,-27%,3%
O=C(NC1CCCCC1)C(c1ccccc1)N1CCc2ccccc21 (centres undefined),/,-17%,12µM*,0%
COc1cccc(-n2c(C)nc3c(cnn3-c3ccc(C)c(C)c3)c2=O)c1,/,/,/,8%
COc1ccc(-n2c(=O)c3ccc(C(=O)NCc4ccc(C)cc4)cc3n(Cc3ccc(F)cc3Cl)c2=O)cc1,/,/,/,0%
C=CCn1c(SCCOc2ccc(OC)cc2)nnc1C(C)NC(=O)c1ccc(OC)cc1 (centres undefined),/,17%,6.6µM*,-3%
CCOc1ccc(N2CC(C(=O)Nc3cccnc3)CC2=O)cc1 (centres undefined),-21%,1%,12µM*,-21%
COc1ccc2c(C)c(CC(=O)NCCc3ccc(Cl)cc3)c(=O)oc2c1C,/,/,/,5%
Clc1ccc(C(Cl)(Cl)Cl)c(Cl)c1,3%,-21%,0%,2.8µM*
COc1ccc2c(c1)NC(C)(C)C=C2C,?,-4%,-19%,40µM*
Cc1ccc(S(=O)(=O)N2CCOCC2)cc1NC(=O)c1cc(-c2ccccn2)nc2ccccc12,9.3µM*,1%,?,-3%
COc1ccc(S(=O)(=O)N2CCc3ccccc32)cc1C(=O)NC1(C)CCS(=O)(=O)C1 (centres undefined),?,1%,-21%,0%
N#Cc1ccc(/C=N/NC(=O)CCc2ccc(S(=O)(=O)N3CCOCC3)cc2)cc1,?,-20%,6.6µM*,12%
CCCC(=O)NC(=S)Nc1cccc2c(O)cccc12,-27%[5.75 µM],-1%,14%,14µM*
COc1ccc(Cl)cc1C(=O)NNC(=O)c1cc2ccccc2o1,/,-4%,/,/
Cc1ccccc1CNC(=O)C1CCCCN1S(=O)(=O)c1ccc(F)cc1 (centres undefined),/,/,/,7%
Cc1c(C(N)=O)sc2ncn(CC(=O)N(C)C3CCCCC3)c(=O)c12,-11%,0%,-72%,6%
O=CN1CCN(C(=O)COc2ccc(Cl)cc2Br)CC1,32%,-13%,7%,1%
CCCCCCCOc1ccc(-c2ccc(C#N)cn2)cc1,9%,-2%,6.6µM*,6%
COc1ccc(C)cc1Nc1n[n+](-c2ccccc2)c(-c2cc(OC)c(OC)cc2Br)s1,?,3%,9.3µM*,0%
O=c1[nH][nH]c(C(F)(F)F)c1C=Nc1ccccc1Cl,27%,-8%,31%,0%
CN1CCN(/C(=N\O)c2nonc2N)CC1,15%,3%,15µM*,7%
Cc1nn2c(NCCN(C)C)c3c(nc2c1-c1ccccc1)CCCC3,?,0%,2.1µM*,-1%
CCc1c(C)nc2cc(-c3cc(OC)cc(OC)c3)nn2c1N1CCN(CCN2CCOCC2)CC1,1.3µM*,20%,37%,-11%
CN1C(=O)N(CC(=O)N2CCN(S(=O)(=O)/C=C/c3ccccc3)CC2)C(=O)C12CCCCC2,?,-7%,-14%,-4%
O=C(CCNc1cc(Cl)cc(Cl)c1)c1cccs1,19%,-27%,111%,?
